# From PubChem
# In the library only some 3.8% were active in any assay of this set; here they are far more common.
# Wnt bcat act: activators of Wnt/beta-catenin signaling; Wnt/beta-catenin reporter cell assay, activator, plate reader; activation, % at 9.35 µM; 1.2% of 300,000 active; in the data active means activation above about 30%, passing the limit was not always enough; inconclusive means no clear call, values can overlap the other calls;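 further: 0% = neutral control wells and 100% = positive control wells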
# MITF TRPM1 HTS: MITF TRPM1 promoter activation in melanoma cells; SK-MEL-5 TRPM1-promoter luciferase, 24 h; % of positive control, neutral wells = 0; activation, % at 12.5 µM; 0.75% of 300,000 active;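 active means mean activation of at least 80% with every replicate also reaching 80%; inconclusive means mean reaches 80% but some replicate falls short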;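 further: 0% = neutral control wells and 100% = parthenolide positive control wells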
# esBAF inh: inhibitors of esBAF chromatin remodeling in mouse ES cells | Bmi1-luciferase knock-in reporter, 24 h; 100% = twice the neutral-well signal | reporter increase, % at 12.5 µM | 2% of 350,000 active | AID 602393; in the data active means activation above about 40%; inconclusive means no clear call, values can overlap the other calls;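 further: 0% = median of the plate's neutral control wells and 100% = double that signal; a rise in the Bmi1 reporter signal indicates esBAF inhibition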
# HSF1 inhib: HSF1 inhibition; 0.77% of 300,000 active; NIH3T3-HGL HSE-luciferase, MG132-induced, luminescence 8 h; hits give low values; AID 2098; activity change, negative = inhibition, % at 7.5 µM (by protocol);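 active means more than half of replicate wells show activity change below -50%, luminescence cut by over half; inconclusive means some wells, but at most half, below -50%; inactive means no replicate well below -50%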;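 further: luciferase reports HSF-1 transcriptional activity via heat shock element; 0% = median of DMSO wells and -100% = zero luminescence signal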
# HSF-1 act: increases HSF-1 driven luciferase reporter signal. AID 504408. NIH3T3-HGL HSF-1 luciferase reporter, MG132, 8 h; 100% = twice DMSO control signal. 1.7% of 300,000 active. activation, % at 9 µM;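 active means mean replicate activation of at least 50% with a set share of replicates each reaching 50%; inconclusive means only one of those two conditions met; inactive means mean below 50% and too few replicates reaching it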;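 further: 0% = median of the neutral control wells and 100% = twice that signal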
# * = called active by the depositor; ? = inconclusive; / = no result shown.
SMILES,Wnt bcat act,MITF TRPM1 HTS,esBAF inh,HSF1 inhib,HSF-1 act
COc1ccc(NC(=O)N(C)C[C@H]2OCCCC[C@@H](C)Oc3ccc(NS(=O)(=O)c4ccc(Cl)cc4)cc3C(=O)N([C@@H](C)CO)C[C@H]2C)cc1,/,/,0,/,/
COc1ccc(NC(=O)Nc2ccc3c(c2)CC(=O)N([C@H](C)CO)C[C@@H](C)[C@@H](CN(C)C(=O)Nc2ccc(F)cc2)O3)cc1,/,/,-3,/,/
Cc1cccc(N2CCN(C(=O)CNC(=O)c3ccccc3)CC2)c1C,8,/,50*,-1,15
O=C(NCCCn1ccnc1)c1sc2cc([N+](=O)[O-])ccc2c1Cl,6,/,63*,/,/
COc1ccccc1-c1cnc2c(c1)C(=O)N([C@H](C)CO)C[C@@H](C)[C@@H](CN(C)Cc1ccc(F)cc1)O2,/,/,0,/,/
CCOC(=O)c1nnn(CC(=O)N2N=C(c3ccc(Cl)cc3)CC2c2ccccc2)c1C(=O)OCC (stereo not given),-5,1,0,20,52*
CCSc1nnc(NC(=O)c2cccc(OCc3c(C)noc3C)c2)s1,/,/,4,3,13
COc1ccccc1-c1cnc2c(c1)C(=O)N([C@@H](C)CO)C[C@H](C)[C@@H](CN(C)C(=O)c1cccnc1)O2,/,/,-2,/,/
Cc1noc(C)c1NC(=O)Nc1ccc2c(c1)C(=O)N([C@@H](C)CO)C[C@@H](C)[C@H](CN(C)C(=O)Nc1ccc3c(c1)OCO3)O2,/,/,6,/,/
O=S1(=O)N[C@H](c2ccccc2)C[C@H](c2ccc(C(F)(F)F)cc2)O1,-3,-3,-3,-56*,-67
Cc1ccc(NC(=S)NC(=O)C2CCCC2)cc1C,27,114*,/,10,18
CCn1nc(C(=O)NNC(=O)c2ccc(OC(F)F)cc2)c2ccccc2c1=O,-1,-7,-5,/,/
COCC#Cc1cnc2c(c1)C(=O)N([C@@H](C)CO)C[C@H](C)[C@H](CN(C)Cc1ccc3c(c1)OCO3)O2,/,/,8,/,/
Cc1ccc2[nH]c(=O)c(CN(Cc3ccco3)S(=O)(=O)c3c(C)ccc4nsnc34)cc2c1,-3,-9,3,1,-1
COc1ccc(-c2cc(C(=O)Nc3ccccc3)on2)cc1,13,101*,/,5,48
O=C(NCC[C@H]1CC[C@@H](NS(=O)(=O)c2ccccc2)[C@@H](CO)O1)c1ccc2c(c1)OCO2,/,/,1,/,/
CNC[C@@H]1Oc2ccc(NS(=O)(=O)c3cccs3)cc2C(=O)N([C@H](C)CO)C[C@H]1C,/,/,-1,/,/
CN(C(=O)/C=C/c1ccccc1)C1CCCCC1,48*,/,/,32,?
Cc1nc(SCc2ccc(OCCC(C)C)cc2)n[nH]1,16,16,45*,19,39
O=C(COc1ccccc1Cl)c1ccc[nH]1,25,44,/,7,-1
Cc1ccc(N2Cc3ccccc3OC(C)C2=O)cc1 (stereo not given),-2,/,6,27,55*
CC(C)[C@H](NC(N)=O)C(=O)NNC(=O)COc1cccc(C(F)(F)F)c1,0,-6,-10,88,142*
C[C@H]1CN([C@@H](C)CO)C(=O)c2cc(NS(=O)(=O)c3cccs3)ccc2O[C@@H]1CN(C)C(=O)Nc1ccc(C(F)(F)F)cc1,/,/,-2,/,/
COC(=O)/C=C/C(=O)Nc1cccc(C(F)(F)F)c1,-5,12,/,51,93*
Cc1ccc(NC(=O)c2cc(-c3ccc(C)o3)nc3ccccc23)cc1,2,4,4,-7,0
SMILES,Wnt bcat act,MITF TRPM1 HTS,esBAF inh,HSF1 inhib,HSF-1 act
O=c1nc2sc3ccccc3n2c(=O)n1-c1cccc(Cl)c1,/,/,76*,16,28
Clc1ccc(-c2csc(N/N=C/c3cccnc3)n2)c(Cl)c1,0,5,/,4,10
C[C@@H]1CN([C@@H](C)CO)C(=O)c2cc(NC(=O)Nc3cccc4ccccc34)ccc2O[C@@H]1CN(C)C(=O)Nc1ccccc1,/,/,-3,/,/
COc1ccc(S(=O)(=O)NCC(c2cccnc2)N2CCN(C)CC2)cc1OC (stereo not given),2,-1,2,-71*,-78
CCc1ccc(N(C(=O)c2ccco2)C(C(=O)NC2CCCC2)c2ccco2)cc1 (stereo not given),/,5,50*,25,3
COc1cc(Cl)c(CC(=O)c2c[nH]c3ccccc23)cc1OC,2,-7,6,13,62*
Cc1ccc(-c2nc(-c3ccccn3)no2)cc1,-11,-89,-83,-78*,-80
